This experiment concerns the target UniProt P0AEZ1. The experiment is described as follows: log2 fold change of tryptic peptide abundance, ligand vs vehicle (limited proteolysis) (log2 ratio); higher = more trypsin-susceptible (destabilized). The settings on record: peptide sequence: DYWNNGIR; peptide start residue: 105; ligand concentration: 5 mM; sample: E. coli desalted lysate; replicate design: treated before aliquoting. The protocol: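 HT-PELSA: desalted E. coli K-12 BW25113 lysate (with 12 mM MgCl2) incubated with 5 mM ATP (pH 7) or water for 30 min at 25 C, then a 4 min trypsin pulse at 22 C. Peptides were quantified by DIA-MS (4 replicates). Value is the peptide log2 fold change (treated/control); negative = stabilized. Scale: negative = ligand-stabilized region.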
UniProt P0AEZ1, sequence (P0AEZ1 whole entry): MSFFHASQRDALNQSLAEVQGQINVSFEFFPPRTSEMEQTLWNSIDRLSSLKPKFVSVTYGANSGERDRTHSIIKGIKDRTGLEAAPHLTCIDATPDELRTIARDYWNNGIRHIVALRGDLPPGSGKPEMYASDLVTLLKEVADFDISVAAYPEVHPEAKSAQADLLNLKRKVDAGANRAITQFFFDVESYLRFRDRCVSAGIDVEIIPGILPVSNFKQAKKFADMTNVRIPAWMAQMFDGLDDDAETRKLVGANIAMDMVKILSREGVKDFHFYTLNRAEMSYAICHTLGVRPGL
In the case of `Nc1ncnc2c1ncn2[C@@H]1O[C@H](COP(=O)(O)OP(=O)(O)OP(=O)(O)O)[C@@H](O)[C@H]1O` [adenosine 5'-triphosphate], the log2 fold change is -1.01.

The values above are taken from the supplement of paper PMC12819154, “High-throughput peptide-centric local stability assay extends protein–ligand identification to membrane proteins, tissues and bacteria” (Nature Structural & Molecular Biology, 2025).
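Also: lysate desalted by size exclusion to strip endogenous ATP, peptide intensities built from DIA-NN precursor signals, and peptides missing any value discarded before comparison.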
